# Test results from PMC4336329 (PLoS ONE, 2015).
# Among all 310,000 compounds or so, about 14,000 (4.5%) showed an effect of 50% or more. The effect is printed as a negative number. What follows is part of a selection rich in strong results, with near analogues and random picks from the rest.
# Target: human ether-à-go-go-related gene (hERG) potassium channel (human, UniProt Q12809)
# Assay: primary screen, population patch clamp on CHO cells stably expressing hERG; higher = less effect of the substance
# 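Note: peak tail current of the secondary pulse compared with the same well before compound.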
# Sequence of human ether-à-go-go-related gene (hERG) potassium channel (Q12809 whole entry, looked up): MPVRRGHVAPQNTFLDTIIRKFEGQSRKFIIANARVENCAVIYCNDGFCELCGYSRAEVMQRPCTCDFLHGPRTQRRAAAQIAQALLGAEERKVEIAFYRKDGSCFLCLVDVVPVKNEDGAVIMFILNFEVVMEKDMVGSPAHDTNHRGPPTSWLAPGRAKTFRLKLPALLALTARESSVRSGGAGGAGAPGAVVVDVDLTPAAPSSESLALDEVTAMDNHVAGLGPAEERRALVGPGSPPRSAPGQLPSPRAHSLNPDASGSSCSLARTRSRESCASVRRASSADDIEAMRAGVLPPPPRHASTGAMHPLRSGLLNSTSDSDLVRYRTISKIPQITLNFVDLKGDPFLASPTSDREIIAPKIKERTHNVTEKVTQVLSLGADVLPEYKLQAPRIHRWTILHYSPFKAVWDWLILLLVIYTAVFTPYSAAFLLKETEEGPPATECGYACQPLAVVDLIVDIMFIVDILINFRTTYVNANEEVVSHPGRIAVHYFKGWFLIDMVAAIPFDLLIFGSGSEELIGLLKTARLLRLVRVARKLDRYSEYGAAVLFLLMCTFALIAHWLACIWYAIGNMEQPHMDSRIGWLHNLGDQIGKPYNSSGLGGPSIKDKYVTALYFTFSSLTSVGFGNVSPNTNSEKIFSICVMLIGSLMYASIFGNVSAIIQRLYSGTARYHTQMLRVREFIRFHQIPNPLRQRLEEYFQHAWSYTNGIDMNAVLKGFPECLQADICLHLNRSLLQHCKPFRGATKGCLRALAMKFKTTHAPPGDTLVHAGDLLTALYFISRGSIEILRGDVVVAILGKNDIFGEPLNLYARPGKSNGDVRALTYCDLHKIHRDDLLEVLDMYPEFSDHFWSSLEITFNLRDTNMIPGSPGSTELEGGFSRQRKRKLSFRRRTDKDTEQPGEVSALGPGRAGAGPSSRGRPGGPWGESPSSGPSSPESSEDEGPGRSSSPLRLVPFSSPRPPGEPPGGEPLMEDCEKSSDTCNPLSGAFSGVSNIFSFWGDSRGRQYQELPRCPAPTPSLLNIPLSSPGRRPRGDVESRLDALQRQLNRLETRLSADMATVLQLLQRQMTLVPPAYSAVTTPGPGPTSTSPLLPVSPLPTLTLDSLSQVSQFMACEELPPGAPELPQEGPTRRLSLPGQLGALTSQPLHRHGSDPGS
row,Compound,"hERG current change (%, negative = inhibition) at 10uM [%]"
1,CCCn1c(N2CCN(CC(=O)Nc3ccc4c(c3)OCCO4)CC2)nc2ccccc21.Cl,-60.4
2,CCOC(=O)C(C)Sc1nc2ccccc2c(=O)n1CC (stereo not drawn),-22.4
3,Cc1sc2ncnc(NCc3cccs3)c2c1C,-61.7
4,COc1cccc(NC(=O)CCCN2C(=O)C3CC=CCC3C2=O)c1 (stereo not drawn),-2.79
5,O=C1c2ccccc2C(=O)N1CCCCSc1nnc2c(Cl)cc(Cl)cn12,-80.2
6,CC(=O)N(Cc1cccnc1)c1cccc(-c2nc3ccccc3s2)c1,-51.1
7,CCc1ccc(NC(=O)c2ccccc2Br)cc1,-11.2
8,CCN(CC)S(=O)(=O)c1cccc(NC(=O)COc2ccc(C#N)cc2OC)c1,-72.4
9,O=C(C1=C[C@@H](C2CCCCC2)C[C@@H](OCCCCO)O1)N1CCN(Cc2ccccc2)CC1,-50.1
10,CC(C(=O)N1CCOCC1)c1ccc([N+](=O)[O-])cc1 (stereo not drawn),9.94
11,COc1ccc(CCNS(=O)(=O)c2ccc3oc(C(=O)O)c(C)c3c2)cc1OC,0.0936
12,CCOc1ccc(NC(=O)CSc2nc3ccccc3c(=O)n2CCCC(=O)NCC2CCCO2)cc1 (stereo not drawn),3.34
13,CCCC(C)NC(=O)c1cc(S(=O)(=O)N2CCCCCC2)ccc1OC (stereo not drawn),-54.4
14,CCOc1ccccc1/C=C/c1onc(C)c1S(=O)(=O)N1CCC(C(=O)N(CC)CC)CC1,-3.33
15,O=C(COc1ccc2cc(Br)ccc2c1)N1CCCC1,-50.1
16,CCOc1ccc(N2C(=O)C3ON(c4ccccc4)C(c4cccs4)C3C2=O)cc1 (stereo not drawn),7.35
17,COc1cc2c(=O)n(Cc3ccco3)c(=O)n(CC(=O)c3ccc(Br)cc3)c2cc1OC,-3.02
18,CCOC(=O)C1=C(O)/C(=C\c2ccc(O)c(OCC)c2)N=C1C,8.17
19,CCCCCc1nc2ccccc2c(=O)n1-c1ccccc1[N+](=O)[O-],-24.5
20,Cc1cc(NC(=O)CN2C(=O)NC(C)(c3ccccc3)C2=O)no1 (stereo not drawn),-55.5
21,Cc1ccc(CNC(=O)CCCNS(=O)(=O)c2cccc3nonc23)cc1,-11.4
22,CCOC(=O)C1CCN(c2ncnc3c2cnn3C)CC1,6.3
23,COCCn1c(SC(C)C(=O)NCC2CCCO2)nc2sc3c(c2c1=O)CCC3 (stereo not drawn),-8.18
24,O=C(c1ncn(Cc2ccccc2)c1C(=O)N1CCc2ccccc2C1)N1CCc2ccccc2C1,-30.4

row,Compound,"hERG current change (%, negative = inhibition) at 10uM [%]"
1,CC1CCN(CCOc2ccc(Cl)c(Cl)c2)CC1,-46.3
2,CCOC(=O)N1CCN(S(=O)(=O)c2ccc([N+](=O)[O-])cc2)CC1,-23.9
3,O=C(Cc1cn2ccsc2n1)Nc1nc2c(s1)CCCC2,-0.221
4,CN1CCN(NC(=O)c2ccc(Cl)cc2Cl)CC1,0.116
5,COc1ccccc1NC(=O)COC(=O)c1ccccc1C(=O)N1CCN(c2ccccc2)CC1,-42.3
6,CNCc1ccccc1Sc1ccc(OC)c(OC)c1.O=C(O)/C=C\C(=O)O,-18.3
7,O=C(CN1C(=O)C2CCCCC2C1=O)Nc1ccc(OC(F)F)c(Cl)c1 (stereo not drawn),-2.68
8,Cc1cc(=O)n2c3ccccc3n(CC(O)CN3CCOCC3)c2c1C#N (stereo not drawn),17.9
9,CCN(CC)c1ccc(C(=O)N2CCN(Cc3ccccc3)CC2)cc1,-37.8
10,CC1CCCCC1NC(=O)c1ccc(S(=O)(=O)NCC2CCCO2)cc1 (stereo not drawn),-10.7
11,COc1ccc(C(=O)C2CCCN(Cc3c(C)[nH]c4ccccc34)C2)c(OC)c1 (stereo not drawn),-70.1
12,CCOc1ccccc1N1CCN(Cc2c(C)n(C)n(-c3ccccc3)c2=O)CC1,-20.5
13,CC(Oc1ccc2c3c(c(=O)oc2c1)CCCC3)C(=O)NCC(O)c1ccccc1 (stereo not drawn),16.8
14,CC(=O)N1N=C(C)CC1c1ccc(OCc2ccccc2)cc1 (stereo not drawn),-15.5
15,CN(C)c1nccc(N(Cc2ccccc2)Cc2ccccc2)c1C#N,-58.3
16,COc1ccc(CCC(=O)N2CCN(S(=O)(=O)c3ccc(OC)cc3)CC2)cc1,-8.45
17,CCOc1ccccc1NC(=O)CSc1nc2ccccc2c(=O)n1CC1CCCO1 (stereo not drawn),-68
18,COCCn1cnnc1SCC(=O)Nc1cccc(S(=O)(=O)N2CCCCCC2)c1,-60.3
19,CN1C(C(=O)NCc2ccco2)CC2Cn3c(nc4cc5ccccc5cc43)C21 (stereo not drawn),-38.6
20,N=c1c(C(=O)NCC2CCCO2)cc2c(=O)n3ccccc3nc2n1C1CCCC1 (stereo not drawn),-76.9
21,O=C(c1ccccc1C(=O)N1CCN(c2ccccc2)CC1)N1CCN(c2ccccc2)CC1,-29.7
22,COc1cc(C(=O)N/N=C(\C)Cn2nc([N+](=O)[O-])cc2C)ccc1O,-21.1
23,CC1CCCN(C(=O)C2CCN(Cc3ccc4c(c3)OCO4)CC2)C1.O=C(O)C(=O)O (stereo not drawn),-0.604
24,COc1cccc(NC(=O)c2cc([N+](=O)[O-])ccc2N2CCN(C)CC2)c1,-57.7

row,Compound,"hERG current change (%, negative = inhibition) at 10uM [%]"
1,Cl.O=[N+]([O-])c1ccc(N2CCN(Cc3ccccc3)CC2)nc1,-59
2,Cc1c(C(=O)N2CCN(c3ncccn3)CC2)oc2ccc(Cl)cc12,-23.3
3,COc1ccc(CCn2c(=N)c(C(=O)NCCN3CCOCC3)cc3c(=O)n4cccc(C)c4nc32)cc1OC,-97.8
4,CC(C)(C)NC(=O)[C@@H]1C[C@@H]2CCCC[C@@H]2CN1C[C@@H](O)[C@H](Cc1ccccc1)NC(=O)[C@H](CC(N)=O)NC(=O)c1ccc2ccccc2n1.CS(=O)(=O)O,-72.1
5,CCN(CC)CCCNC(=O)c1ccc2c(Cl)c3c(nc2c1)CCCC3,-48.7
6,Cc1cccc(N(Cc2cc3ccc(C)cc3[nH]c2=O)C(=O)c2ccco2)c1,-8.8
7,Cc1ccc(S(=O)(=O)N2CCC(C(=O)OCC(=O)N(C)Cc3ccccc3)CC2)cc1C,-12
8,O=C(CN1CCN(Cc2ccccc2)CC1)Nc1ccc(N2CCOCC2)cc1,-3.67
9,O=c1c2[nH]c3ccc(F)cc3c2ncn1CC1CCCO1 (stereo not drawn),-16
10,CCCCN(C)C(=O)c1cc2cc3cc(OC)ccc3nc2o1,-30.8
11,O=C(/C=C/c1ccco1)Nc1ccc2nc3n(c(=O)c2c1)CCCC3,-8.17
12,Cc1nn(C)c(C(=O)N/N=C/c2ccccn2)c1[N+](=O)[O-],21.3
13,O=C(Nc1nnc(Cc2ccccc2F)s1)c1ccccc1Cl,12.6
14,CN1CCN(C(=O)CC2C(=O)NCCN2Cc2ccc(-c3ccccc3)cc2)CC1 (stereo not drawn),2.25
15,CSc1nccc(N/N=C/c2ccccc2)n1,23.9
16,Cc1cc(-c2nnc(SCC(=O)Nc3cccc(F)c3)n2N)n[nH]1,6.38
17,Cc1ccc(S(=O)(=O)n2nc(C)c(Br)c2C)c(C)c1C,20.8
18,Cc1c(Cl)cccc1NC(=O)CCN1CCCCCC1,-3.92
19,Cc1cc(C)c2nc(SCC#N)cc(C)c2c1,13.5
20,Cc1cccc(/C(N)=N/OC(=O)c2ccc(Br)o2)c1,11.7
21,CCc1cc(C(=O)OC)c(NC(=O)C2CC(=O)NN2Cc2ccccc2)s1 (stereo not drawn),-29.7
22,Cc1ccc(CN2CCN(/N=C/c3ccc(Cl)c([N+](=O)[O-])c3)CC2)cc1,-4.43
23,N#C/C(=C\c1cccnc1)c1ccccc1[N+](=O)[O-],4.04
24,Cc1cc2c(cc1C)C(c1cc(Br)ccc1F)CC(=O)N2 (stereo not drawn),8.78

row,Compound,"hERG current change (%, negative = inhibition) at 10uM [%]"
1,CCCCNC(=O)CC1NCCNC1=O (stereo not drawn),22
2,CC(C)CCNC(=O)NC(=O)CSc1nnc2ccccn12,15.6
3,Cc1ccc(S(=O)(=O)N2[C@@H](c3cccc(Cl)c3)C(C(=O)O)=CC[C@H]2c2cccs2)cc1,13.7
4,Cc1cccc(C)c1NC(=O)C(NC(=O)c1ccccn1)c1ccc([N+](=O)[O-])cc1 (stereo not drawn),7.6
5,COc1cc(CN2CCN(S(=O)(=O)c3ccc(F)cc3)CC2)cc(OC)c1OC.O=C(O)C(=O)O,-5.89
6,CCN1C(=O)CC(c2ccco2)Sc2ccccc21 (stereo not drawn),-16.8
7,CS(=O)(=O)c1ccc([C@@H](O)[C@@H](CF)NC(=O)C(Cl)Cl)cc1,-5.39
8,CC(C)C(CCNC1CCN(C)CC1)c1ccc(Cl)cc1 (stereo not drawn),11.3
9,O=C(O)CCc1ccc(-c2cccs2)n1NC(=O)c1cccs1,22.3
10,COc1cc(OC)cc(C(=O)N(Cc2cc3cc(C)ccc3[nH]c2=O)C(C)C)c1,-7.49
11,Cc1ccc(NC(=O)C2CCN(S(C)(=O)=O)CC2)cc1C,3.29
12,O=C(c1ccc(OC2CCN(C/C=C/c3ccc(F)cc3)CC2)cc1)N1CCCC1,-75.5
13,CC(OC(=O)Cc1c[nH]c2ccccc12)C(=O)Nc1ccccc1F (stereo not drawn),-11.7
14,Cc1ccc(S(=O)(=O)NCc2ccccc2)cc1C(=O)N(C)CC(=O)Nc1c(Cl)cccc1Cl,-30.4
15,O=C(COc1ccccc1Cl)Nc1cccc(S(=O)(=O)NC2=NCCCCC2)c1,-5.14
16,COc1ccccc1C(=O)C1CCCN(C(=O)c2cc(CC(C)C)nc(C)n2)C1 (stereo not drawn),-60.5
17,CN(CCOc1ccc(Br)cc1)CC(O)c1ccccc1.O=C(O)C(=O)O (stereo not drawn),-63.1
18,OCc1cc(C(O)CNCCCCCCOCCCCc2ccccc2)ccc1O (stereo not drawn),-57.9
19,O=C(Cc1cn(-c2ccccc2)nc1-c1ccccc1)N1CCCCC1,-18.3
20,CCC1=C(C)CN(C(=O)NCCc2ccc(S(=O)(=O)NC(=O)NC3CCC(C)CC3)cc2)C1=O (stereo not drawn),-13.5
21,c1ccc(N=Nc2ccc3cccccc2-3)cc1,8.38
